Molecules are shown by their SMILES. Results filed as inconclusive are left out. Active and inactive are the calls of the source. The call rests on the fitted dose curve; in most records, active means well fitted curve in the direction sought with a large enough effect; inconclusive means small, poorly fitted or top-dose-only effect, or another doubt; inactive means no such curve, though single readings can be large; an effect the other way counts as inactive or inconclusive.

We go through 31 compounds from PubChem BioAssay (NCATS).

A short description of test [1]: qHTS for Inhibitors of Plasmodium falciparum (DD2) proliferation (AID 504314).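 Further: parasite DNA measured by SYBR Green fluorescence after red cell lysis.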 The procedure, abridged: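 Erythrocytes infected with P. falciparum (0.3% parasitemia, 2.5% hematocrit final) were incubated with compounds for 72 h at 37C, 5% CO2. Parasite DNA was detected by SYBR Green I fluorescence after saponin/Triton lysis, normalized to artemisinin (0.29 uM) and DMSO controls.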

A short description of test [2]: qHTS for Inhibitors of Plasmodium falciparum (7G8) proliferation (AID 504316). Further: nearly all actives have a fitted effect of over 65% in size. Further: potency means the concentration at half of the fitted maximal effect. The procedure, abridged: (§1)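 Erythrocytes infected with P. falciparum line (0.3% parasitemia, 2.5% hematocrit final) incubated with compounds 72 h at 37 °C, 5% CO2; SYBR Green lysis buffer added, fluorescence read next day. Normalized to 0.29 uM artemisinin and DMSO.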
Test [3] in a line: qHTS for Inhibitors of Plasmodium falciparum (HB3) proliferation (AID 504318). Further: nearly all actives have a fitted effect of over 60% in size. The procedure, abridged:
as §1

Test [4] in a line: qHTS for Inhibitors of Plasmodium falciparum (GB4) proliferation (AID 504315). Further: nearly all actives have a fitted effect of over 50% in size. Further: potency means the concentration at half of the fitted maximal effect. Put shortly:
as §1

Test [5] can be described thus: qHTS for Inhibitors of Plasmodium falciparum (CP250) proliferation (AID 504320). The procedure, abridged: as §1

On to `COC(=O)C1=C(C(=O)OC)[C@@H]2N(C)c3ccccc3[C@@]23C[C@@H](C(=O)OC)N(C(=O)C2CCC2)C3=N1`, for which the Potency result in test [1], in test [2] and in test [3] was “inactive” each time.
Regarding `COc1cccc(CC(=O)N2CCc3nc(-c4ccccc4)c4c(c3C2)CO[C@@H](C)C4)c1`, the Potency entry in test [1], in test [4] and in test [3] was “inactive” in each case.
Take `COC/C=C/C1=CC2=CC(=O)C(C)(OC(=O)c3cnc4ccccc4n3)C(=O)C2=CN1CC(C)C` (centres undefined): the Potency result in test [1], in test [2], in test [3] and in test [5] was “inactive” each time.
In the case of `CCOC(=O)NN=C1C[C@@H](O)[C@@H](O)[C@@H]2[C@H]3C(=O)N(C4CCCCC4)C(=O)[C@@H]3CC[C@@H]12`, the Potency entry in test [1], in test [4], in test [3] and in test [5] was “inactive” in each case.
As to `CCOC(=O)CN1C(=O)NC(c2cccc(C(F)(F)F)c2)C(C(C)=O)=C1C` (centres undefined), the Potency result in test [1], in test [2], in test [3] and in test [5] was “inactive” in each case.
For `COc1ccc(C2=CC3=C(Br)C(=O)C(C)(OC(=O)c4cnc5ccccc5n4)C(=O)C3=CO2)cc1` (centres undefined), the Potency result in test [1], in test [4], in test [3] and in test [5] was “inactive” each time.
Consider `COc1ccc(C2=CC3=C(Br)C(=O)C(C)(OC(=O)c4ccco4)C(=O)C3=CO2)cc1` (centres undefined), for which the Potency entry in test [1], in test [2], in test [3] and in test [5] was “inactive” each time.
On to `CCOC(=O)C=CCCCC=CC(=O)c1ccccc1`, for which the Potency result in test [1], in test [2], in test [3] and in test [5] was “inactive” each time.
On to `CCN1C(=O)N[C@@H](c2cccc(F)c2)C(C(=O)OC)=C1C`, for which the Potency result in test [1], in test [2] and in test [3] was “inactive” each time.
Regarding `CCN1C(=O)N[C@@H](c2cccc(C(F)(F)F)c2)[C@@H](C(=O)OC)[C@H]1C`, the Potency result in test [1], in test [2], in test [3] and in test [5] was “inactive” throughout.
On to `C=CCOC(=O)N[C@H](C(C(=O)OC)=C(C)NCc1ccccc1)c1cccc(F)c1`, for which the Potency entry in test [1], in test [4], in test [3] and in test [5] was “inactive” each time.
Take `COC(=O)CCC(=O)OC1(C)C(=O)C2=CN(CC(C)C)C(c3ccc(OC)cc3)=CC2=C(Br)C1=O` (centres undefined): the Potency entry in test [1], in test [2], in test [3] and in test [5] was “inactive” in each case.
With `C=CC[C@]1(C(=O)OC)C=C[C@H](C)[C@@H](c2ccccc2)N1C(=O)C(F)(F)F`, the Potency result in test [4], in test [2], in test [3] and in test [5] was “inactive” in each case.
Consider `CCOC(=O)NN=C1C[C@@H](O)[C@@H](O)[C@@H]2[C@H]3C(=O)N([C@@H](C)c4ccccc4)C(=O)[C@@H]3CC[C@@H]12`, for which the Potency result in test [4], in test [2], in test [3] and in test [5] was “inactive” each time.
Regarding `CCN1C(=O)N[C@H](c2ccccc2)C(C(C)=O)=C1C`, the Potency entry in test [1], in test [2], in test [3] and in test [5] was “inactive” throughout.
Regarding `C[C@H]1Cc2c(-c3ccccc3)nc3c(c2CO1)CN(C(=O)C1CC1)CC3`, the Potency entry in test [4], in test [3] and in test [5] was “inactive” in each case.
Take `COC(=O)C1=C(C(=O)OC)[C@@H]2N(C)c3ccccc3[C@@]23C[C@@H](CO)N=C3N1`: the Potency result in test [4], in test [2], in test [3] and in test [5] was “inactive” throughout.
`COCC(=O)N1CCc2nc(-c3ccc(OC)cc3C)c3c(c2C1)CO[C@@H](c1ccccc1)C3`: the Potency result in test [4], in test [2], in test [3] and in test [5] was “inactive” each time.
For the compound `COC(=O)CCC(=O)OC1(C)C(=O)C=C2C=C(C3CC3)N(CC(C)C)C=C2C1=O` (centres undefined), the Potency result in test [4], in test [3] and in test [5] was “inactive” in each case. Besides, in test [2], the Potency is 1510 nM (active).
As to `COC(=O)CCCC1=CC2=CC(=O)C(C)(OC(=O)c3cccs3)C(=O)C2=CN1Cc1ccc2c(c1)OCO2` (centres undefined), the Potency entry in test [4], in test [2] and in test [3] was “inactive” in each case.
Regarding `COC(=O)C1=C(C)N(Cc2ccccc2)C(=O)N[C@H]1c1cccs1`, the Potency result in test [1], in test [2], in test [3] and in test [5] was “inactive” throughout.
With `COC(=O)C1=C(C(=O)OC)[C@@H]2Nc3ccccc3[C@@]23C[C@@H](C(=O)OC)N(S(=O)(=O)c2ccc(C)cc2)C3=N1`, the Potency result in test [1], in test [2], in test [3] and in test [5] was “inactive” throughout.
Turning to `COc1ccc(-c2nc3c(c4c2C[C@H](c2ccccc2)OC4)CN(S(=O)(=O)c2ccc4c(c2)OCCN4C)CC3)c(C)c1`, the Potency result in test [4], in test [2], in test [3] and in test [5] was “inactive” in each case.
Turning to `C=CCN1c2ccccc2[C@]23C[C@@H](C(=O)OC)N(S(=O)(=O)c4ccc([N+](=O)[O-])cc4)C2=NC(C(=O)OC)=C(C(=O)OC)[C@H]13`, the Potency in test [4] was 1510 nM (active); in test [2] it was 1690 nM (active).
With `COC(=O)CCCC1=CC2=CC(=O)C(C)(OC(=O)c3cccs3)C(=O)C2=CN1c1ccccc1` (centres undefined), the Potency result in test [4], in test [2] and in test [3] was “inactive” each time.
Turning to `CCCCC1=CC2=C(c3ccco3)C(=O)C(C)(OC(=O)c3ccc(OC)cc3)C(=O)C2=CN1C1CC1` (centres undefined), the Potency result in test [4], in test [3] and in test [5] was “inactive” throughout.
`COC(=O)C1=C(C)N(Cc2ccccc2)C(=O)N[C@H]1c1cccc(F)c1`: the Potency entry in test [4], in test [2], in test [3] and in test [5] was “inactive” throughout.
Regarding `CCCCc1nc2c(c3c1C[C@H](C)OC3)CN(C(=O)N[C@H](C(=O)OC)C(C)C)CC2`, in test [4], the Potency entry was “inactive”.
Consider `COC(=O)C1=C(C(=O)OC)[C@@H]2N(C)c3ccccc3[C@@]23C[C@@H](C(=O)OC)N(S(=O)(=O)c2ccc(Br)cc2)C3=N1`, for which the Potency was 2130 nM (active) in test [4] and 1690 nM (active) in test [2].
On to `COCCN1C(=O)N[C@@H](c2cccc(F)c2)C(C(C)=O)=C1C`, for which the Potency result in test [1], in test [2], in test [3] and in test [5] was “inactive” throughout.
On to `CC#CCN1c2ccccc2[C@]23C[C@@H](C(=O)OC)N(C(=O)COCc4ccccc4)C2=NC(C(=O)OC)=C(C(=O)OC)[C@H]13`, for which the Potency entry in test [4], in test [3] and in test [5] was “inactive” throughout.
